Source: PubChem BioAssay
For some assays here: Results with a measured potency or affinity are listed apart. Active and inactive are the calls of the source. Unless noted, no rule for the calls is given here.

Assays:
[1] = antimalarial activity against Dd2 strain (AID 2302;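 active = growth inhibition above 50% at the single 2 µM test dose, taken to imply half-maximal potency below 2 µM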;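 also: 0% = DMSO untreated growth and 100% = chloroquine plus artemisinin killed control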); conditions: P. falciparum Dd2 in RBCs, LDH growth readout, 72 h; at 2 µM; stronger effect = higher value
[2] = human hepatoma cell viability loss – ATP luminescence, cytotoxicity control for P. falciparum antimalarial project, primary screen (AID 2303;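 active = inhibition above 50%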;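 also: 0% = DMSO wells and 100% = digitonin-killed cells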); conditions: HepG2 viability, 24-48 h, at 10 µM, stronger effect = higher value
[3] = target: L-lactate dehydrogenase (Plasmodium falciparum (isolate CDC / Honduras)) (UniProt Q27743); test: PfLDH activity inhibition – cell lysate, 3D7 strain, counter-screen for P. falciparum growth inhibition project (AID 2304);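 also: 0% = vehicle and 100% = reference inhibitor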; conditions: P. falciparum 3D7 crude extract, LDH APAD/NBT absorbance; at 2 µM; stronger effect = higher value
Sequence of L-lactate dehydrogenase (Plasmodium falciparum (isolate CDC / Honduras)) (Q27743 whole entry, looked up): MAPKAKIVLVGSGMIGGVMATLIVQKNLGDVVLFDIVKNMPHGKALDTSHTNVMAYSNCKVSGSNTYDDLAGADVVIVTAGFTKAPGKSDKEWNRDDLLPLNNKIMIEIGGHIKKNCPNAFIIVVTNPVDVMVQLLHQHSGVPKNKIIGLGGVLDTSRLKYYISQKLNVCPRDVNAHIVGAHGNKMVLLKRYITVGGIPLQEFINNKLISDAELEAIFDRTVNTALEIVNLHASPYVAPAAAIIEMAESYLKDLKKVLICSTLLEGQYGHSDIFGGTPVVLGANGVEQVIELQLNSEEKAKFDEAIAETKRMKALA

[4] = inhibition of 3D7 malaria parasite growth – strain 3D7 (AID 2306);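 also: 0% = DMSO wells and 100% = chloroquine plus artemisinin control wells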; conditions: P. falciparum 3D7 erythrocytic growth, LDH absorbance, 72 h; at 2 µM; stronger effect = higher value
[5] = target: Calcium-dependent protein kinase 1 (Plasmodium falciparum (isolate 3D7)) (UniProt P62344); test: PfCDPK1 kinase inhibitors, biochemical, TCAMS library (AID 1159585; cut-off not given, nearly all actives have IC50 up to about 0.98 µM;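 also: inhibitors leave more ATP so luminescence rises with inhibition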); conditions: recombinant PfCDPK1, Kinase-Glo ATP depletion luminescence
Sequence of Calcium-dependent protein kinase 1 (Plasmodium falciparum (isolate 3D7)) (P62344 whole entry, looked up): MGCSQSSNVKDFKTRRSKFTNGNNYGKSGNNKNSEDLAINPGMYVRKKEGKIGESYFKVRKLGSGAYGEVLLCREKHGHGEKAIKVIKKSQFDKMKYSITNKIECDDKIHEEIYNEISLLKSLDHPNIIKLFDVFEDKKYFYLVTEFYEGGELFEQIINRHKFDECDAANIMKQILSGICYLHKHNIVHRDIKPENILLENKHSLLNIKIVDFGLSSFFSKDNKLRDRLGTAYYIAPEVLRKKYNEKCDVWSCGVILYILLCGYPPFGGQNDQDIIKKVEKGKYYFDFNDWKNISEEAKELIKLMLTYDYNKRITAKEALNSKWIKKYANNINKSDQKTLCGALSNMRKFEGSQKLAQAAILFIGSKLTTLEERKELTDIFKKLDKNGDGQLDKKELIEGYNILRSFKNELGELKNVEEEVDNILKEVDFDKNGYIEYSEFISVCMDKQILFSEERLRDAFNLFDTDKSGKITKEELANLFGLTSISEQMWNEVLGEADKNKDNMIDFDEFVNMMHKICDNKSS

[6] = target: Plasmodium falciparum protein kinase 6 (PK6, PF3D7_1337100) (UniProt Q8IDW1); test: PfPK6 kinase inhibitors, biochemical, TCAMS library (AID 1159586); conditions: recombinant PfPK6, Kinase-Glo ATP depletion luminescence
Sequence of Plasmodium falciparum protein kinase 6 (PK6, PF3D7_1337100) (Q8IDW1 1-305): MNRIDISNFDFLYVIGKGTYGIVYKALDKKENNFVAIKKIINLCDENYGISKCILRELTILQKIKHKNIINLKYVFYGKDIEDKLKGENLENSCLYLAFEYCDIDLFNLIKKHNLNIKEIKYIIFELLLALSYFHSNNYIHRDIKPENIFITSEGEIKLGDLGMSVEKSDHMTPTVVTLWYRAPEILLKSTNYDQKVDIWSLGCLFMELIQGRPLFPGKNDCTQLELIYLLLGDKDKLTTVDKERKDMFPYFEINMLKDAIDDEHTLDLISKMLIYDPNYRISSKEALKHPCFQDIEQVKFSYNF

[7] = target: Protein kinase 7 (PK7), Plasmodium falciparum 3D7 (PF3D7_0213400) (UniProt Q7YTF7); test: inhibition of Plasmodium PK7 catalytic activity – biochemical, TCAMS antimalarial set, Kinase-Glo luminescence (AID 1159587); conditions: recombinant PfPK7, Kinase-Glo ATP depletion luminescence
Sequence of Protein kinase 7 (PK7), Plasmodium falciparum 3D7 (PF3D7_0213400) (Q7YTF7 1-343): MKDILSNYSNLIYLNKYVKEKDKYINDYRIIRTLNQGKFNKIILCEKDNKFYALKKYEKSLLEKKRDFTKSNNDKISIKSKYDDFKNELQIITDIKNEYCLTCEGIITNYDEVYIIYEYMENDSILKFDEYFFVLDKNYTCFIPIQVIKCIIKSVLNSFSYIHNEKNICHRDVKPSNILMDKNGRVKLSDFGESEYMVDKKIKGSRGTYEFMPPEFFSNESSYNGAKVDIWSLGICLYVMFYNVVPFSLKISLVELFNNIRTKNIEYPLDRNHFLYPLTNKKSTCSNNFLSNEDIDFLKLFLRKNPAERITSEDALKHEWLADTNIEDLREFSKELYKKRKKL

[8] = target: Calcium-dependent protein kinase 4 (Plasmodium falciparum (isolate 3D7)) (UniProt Q8IBS5); test: PfCDPK4 kinase inhibitors, biochemical, TCAMS library (AID 1159588; cut-off not given, nearly all actives have IC50 up to about 0.91 µM); conditions: recombinant PfCDPK4, Kinase-Glo ATP depletion luminescence
Sequence of Calcium-dependent protein kinase 4 (Plasmodium falciparum (isolate 3D7)) (Q8IBS5 whole entry, looked up): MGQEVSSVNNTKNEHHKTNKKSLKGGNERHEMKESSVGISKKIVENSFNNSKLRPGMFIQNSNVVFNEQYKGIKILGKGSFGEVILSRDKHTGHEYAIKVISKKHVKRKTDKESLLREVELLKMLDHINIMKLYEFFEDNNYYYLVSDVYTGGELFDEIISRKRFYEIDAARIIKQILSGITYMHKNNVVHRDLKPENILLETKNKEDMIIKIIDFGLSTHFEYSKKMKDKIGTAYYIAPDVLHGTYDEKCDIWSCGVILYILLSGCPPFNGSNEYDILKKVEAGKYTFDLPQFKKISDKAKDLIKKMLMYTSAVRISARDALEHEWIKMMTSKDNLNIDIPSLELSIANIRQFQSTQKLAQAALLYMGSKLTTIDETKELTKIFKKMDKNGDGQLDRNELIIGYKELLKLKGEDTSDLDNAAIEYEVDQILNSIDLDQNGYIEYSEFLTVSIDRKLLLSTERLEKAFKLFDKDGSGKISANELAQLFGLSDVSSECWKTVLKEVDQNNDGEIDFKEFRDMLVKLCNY

CC(C)(CN1CCCC1)CN(Cc1ccc(-c2ccc(C(F)(F)F)cc2)cc1)C(=O)Cn1c(CCc2cccc(F)c2F)nc(=O)c2ccccc21
active: growth inhibition [1] 64% | inhibition [2] 57% | growth inhibition [4] 97%
inactive: inhibition [3] -3% | outcome [5] | outcome [6] | outcome [7] | outcome [8]

COc1ccc2c(NN=Cc3ccncc3)ccnc2c1
active: growth inhibition [4] 95%
inactive: growth inhibition [1] 6% | inhibition [2] -12% | inhibition [3] -3% | outcome [5] | outcome [6] | outcome [7] | outcome [8]

COc1cc(Nc2ccnc3ccc(C(C)(C)C)cc23)cc(OC)c1OC
active: growth inhibition [1] 80% | growth inhibition [4] 100%
inactive: inhibition [2] 12% | inhibition [3] 1% | outcome [5] | outcome [6] | outcome [7] | outcome [8]

CC(C)C[C@@H](CNC[C@H](CC(C)C)NC(=O)OC(C)(C)C)NC(=O)OC(C)(C)C
active: growth inhibition [1] 58% | growth inhibition [4] 88%
inactive: inhibition [2] 4% | inhibition [3] 1% | outcome [5] | outcome [6] | outcome [7] | outcome [8]

CCN(CC)CCN(Cc1ccc(-c2ccc(C(F)(F)F)cc2)cc1)C(=O)Cn1c(CCc2cccc(F)c2F)nc(=O)c2cccnc21
inactive: inhibition [3] 2% | outcome [5] | outcome [6] | outcome [7] | outcome [8]
active: growth inhibition [1] 89% | inhibition [2] 75% | growth inhibition [4] 101%

O=C(Oc1ccc(Cl)cc1C(=O)Nc1ccc([N+](=O)[O-])cc1Cl)c1ccccc1
inactive: growth inhibition [1] 19% | inhibition [3] 3% | outcome [5] | outcome [6] | outcome [7] | outcome [8]
active: inhibition [2] 88% | growth inhibition [4] 97%

Fc1c(CNCC2CCN(CC3CCCCC3)CC2)cccc1C(F)(F)F
inactive: growth inhibition [1] 7% | inhibition [2] 35% | inhibition [3] 3% | outcome [5] | outcome [6] | outcome [7] | outcome [8]
active: growth inhibition [4] 93%

O=C(Nc1ccc(Cl)cc1)Nc1ccc2c(c1)N1CCN=C1S2
inactive: inhibition [2] 15% | inhibition [3] -1% | outcome [5] | outcome [6] | outcome [7] | outcome [8]
active: growth inhibition [1] 100% | growth inhibition [4] 99%

CCCCCCCN1CCC(CCNc2ccnc3ccc(OC)cc23)CC1
active: growth inhibition [1] 86% | growth inhibition [4] 84%
inactive: inhibition [2] 5% | inhibition [3] -2% | outcome [5] | outcome [6] | outcome [7] | outcome [8]

CS(=O)(=O)NCCCNCc1cccc(-c2ccc(-c3nc4ccc(C(F)(F)F)cc4[nH]3)cc2)c1
inactive: inhibition [2] 17% | inhibition [3] -4% | outcome [5] | outcome [6] | outcome [7] | outcome [8]
active: growth inhibition [1] 85% | growth inhibition [4] 100%

Cc1ccc(-c2noc(=O)n2CC(=O)Nc2ccccc2-c2ccccc2)cc1
active: growth inhibition [1] 86% | growth inhibition [4] 100%
inactive: inhibition [2] -1% | inhibition [3] 2% | outcome [5] | outcome [6] | outcome [7] | outcome [8]

Nc1nccc2ccc(-c3ccncc3)cc12
inactive: inhibition [2] 19% | inhibition [3] 5% | outcome [5] | outcome [6] | outcome [7] | outcome [8]
active: growth inhibition [1] 95% | growth inhibition [4] 96%

Cc1ccc(-n2nc(-c3ccccc3)c3cc(C(=O)NCCN)sc32)cc1
inactive: growth inhibition [1] 43% | inhibition [2] 28% | inhibition [3] 2% | outcome [5] | outcome [6] | outcome [7] | outcome [8]
active: growth inhibition [4] 92%

Cc1cccc(CC2CC(=O)N(c3ccc([N+](=O)[O-])cc3)C2=O)c1 (stereo not given)
inactive: growth inhibition [1] 1% | inhibition [2] 11% | inhibition [3] 2% | outcome [5] | outcome [6] | outcome [7] | outcome [8]
active: growth inhibition [4] 95%

CCCCc1ccccc1NS(=O)(=O)c1ccc(OC)c(N2CCNCC2)c1
active: growth inhibition [4] 91%
inactive: growth inhibition [1] 2% | inhibition [2] 6% | inhibition [3] 0% | outcome [5] | outcome [6] | outcome [7] | outcome [8]

O=C(/C=C/c1ccc(Cl)c(Cl)c1)NCCCCCN1CCCN(C(=O)Nc2cccc(Cl)c2)CC1
inactive: growth inhibition [1] 2% | inhibition [2] 11% | inhibition [3] 0% | outcome [5] | outcome [6] | outcome [7] | outcome [8]
active: growth inhibition [4] 102%

O=C(n1c(-c2cc3ccccc3n2C(=O)C(F)(F)F)cc2ccccc21)C(F)(F)F
active: growth inhibition [1] 80% | growth inhibition [4] 94%
inactive: inhibition [2] 30% | inhibition [3] 5% | outcome [5] | outcome [6] | outcome [7] | outcome [8]

COc1ccc(NC(=O)c2ccc(-c3nc(-c4ccccc4)cs3)cc2)cc1N1CCN(C)CC1
inactive: growth inhibition [1] 13% | inhibition [2] 17% | inhibition [3] -3% | outcome [5] | outcome [6] | outcome [7] | outcome [8]
active: growth inhibition [4] 93%

O=C(NCc1ccc(C(=O)NCc2cccc3ccccc23)cc1)c1ccc(O)c(-c2ccc(Cl)c(Cl)c2)c1
active: growth inhibition [4] 100%
inactive: growth inhibition [1] 31% | inhibition [2] -10% | inhibition [3] -2% | outcome [5] | outcome [6] | outcome [7] | outcome [8]

O=C(/C=C/c1ccc(Cl)c(Cl)c1)NCCCCCN1CCC(NC(=O)Nc2cc(Cl)ccc2Cl)CC1
active: inhibition [2] 99% | growth inhibition [4] 99%
inactive: growth inhibition [1] 31% | inhibition [3] 0% | outcome [5] | outcome [6] | outcome [7] | outcome [8]

COc1ccc(-c2nonc2NC(=O)c2cccc(C)c2)cc1OC
active: growth inhibition [4] 97%
inactive: growth inhibition [1] 8% | inhibition [2] 24% | inhibition [3] -1% | outcome [5] | outcome [6] | outcome [7] | outcome [8]

Cc1c(CN2CCC(N3CCC(C(=O)NC4CC4)CC3)CC2)[nH]c2c(Cl)cccc12
inactive: growth inhibition [1] 3% | inhibition [2] 22% | inhibition [3] 1% | outcome [5] | outcome [6] | outcome [7] | outcome [8]
active: growth inhibition [4] 92%

CCNc1cc(C(=O)N[C@@H](Cc2ccccc2)[C@H](O)CNC(C)(C)Cc2cccc(OC)c2)cc(N2CCCC2=O)c1
inactive: inhibition [2] 7% | inhibition [3] -8% | outcome [5] | outcome [6] | outcome [7] | outcome [8]
active: growth inhibition [1] 97% | growth inhibition [4] 99%

N=c1c2c(n(Cc3ccccc3)c3c1CCC3)CCCC2
inactive: growth inhibition [1] 39% | inhibition [2] 4% | inhibition [3] -4% | outcome [5] | outcome [6] | outcome [7] | outcome [8]
active: growth inhibition [4] 86%

COc1ccc(CNCc2cccc(-c3ccc(-c4nc5ccccc5[nH]4)cc3)c2)cc1
inactive: inhibition [2] 22% | inhibition [3] 2% | outcome [5] | outcome [6] | outcome [7] | outcome [8]
active: growth inhibition [1] 60% | growth inhibition [4] 101%

CCc1c(CCNCCCCCCNCCc2ccccc2)ccc(OC)c1OC
inactive: growth inhibition [1] 3% | inhibition [2] 33% | inhibition [3] -2% | outcome [5] | outcome [6] | outcome [7] | outcome [8]
active: growth inhibition [4] 102%

Cc1cnc(CN(Cc2ccc(-c3ccc(CNCCc4ccc(S(C)(=O)=O)cc4)cn3)cc2)C(=O)c2ccc([N+](=O)[O-])c(C)c2)cn1
inactive: growth inhibition [1] 15% | inhibition [2] -4% | inhibition [3] 4% | outcome [5] | outcome [6] | outcome [7] | outcome [8]
active: growth inhibition [4] 93%

NC1=Nc2ccc(Cl)cc2C1(O)c1ccccc1 (stereo not given)
inactive: inhibition [2] -3% | inhibition [3] -3% | outcome [5] | outcome [6] | outcome [7] | outcome [8]
active: growth inhibition [1] 51% | growth inhibition [4] 100%

O=C(/C=C/c1ccc(Cl)c(Cl)c1)NCCCCCN1CCCC(c2c[nH]c3ccccc23)C1 (stereo not given)
inactive: growth inhibition [1] 22% | inhibition [2] 25% | inhibition [3] 2% | outcome [5] | outcome [6] | outcome [7] | outcome [8]
active: growth inhibition [4] 99%

Cc1c(OC(C)C)nc2ccccc2c1C(=O)N[C@H](c1cccc(F)c1)C1CC1
inactive: growth inhibition [1] 34% | inhibition [2] 6% | inhibition [3] 3% | outcome [5] | outcome [6] | outcome [7] | outcome [8]
active: growth inhibition [4] 83%

O=C(Nc1cc(Cl)ccc1O)c1cnn2c(C(F)(F)F)cc(-c3cccs3)nc12
active: growth inhibition [1] 74% | growth inhibition [4] 100%
inactive: inhibition [2] 8% | inhibition [3] 1% | outcome [5] | outcome [6] | outcome [7] | outcome [8]

c1ccc(C2CCN(Cc3ccc(-c4c[nH]c5nc(NC6CCCC6)ncc45)cc3)CC2)cc1
inactive: growth inhibition [1] 9% | inhibition [2] 39% | inhibition [3] -1% | outcome [5] | outcome [6] | outcome [7] | outcome [8]
active: growth inhibition [4] 82%

CC(C)CCN1CCC(Oc2ccc(NC(=O)c3ccccc3)cc2Cl)CC1
inactive: inhibition [2] 17% | inhibition [3] 5% | outcome [5] | outcome [6] | outcome [7] | outcome [8]
active: growth inhibition [1] 88% | growth inhibition [4] 87%

O=S(=O)(NCCN1CCCC1)c1ccc(-c2ccc(CNC3Cc4ccccc4C3)cc2)cc1
active: growth inhibition [1] 91% | inhibition [2] 61% | growth inhibition [4] 99%
inactive: inhibition [3] 5% | outcome [5] | outcome [6] | outcome [7] | outcome [8]

CCCc1cn2c3c(cc(C(=O)N[C@@H](Cc4ccccc4)[C@H](O)CNC4CCOCC4)cc13)N(CC)S(=O)(=O)CC2
active: growth inhibition [1] 98% | growth inhibition [4] 97%
inactive: inhibition [2] 2% | inhibition [3] -2% | outcome [5] | outcome [6] | outcome [7] | outcome [8]

CN(Cc1ccccc1)C(=O)CCNS(=O)(=O)c1cc(Br)cnc1N
active: growth inhibition [1] 61% | growth inhibition [4] 91%
inactive: inhibition [2] -5% | inhibition [3] 4% | outcome [5] | outcome [6] | outcome [7] | outcome [8]

O=C1C(c2ccccc2)=C(Nc2ccc(OC(F)(F)F)cc2)c2ccccc21
active: growth inhibition [1] 96% | growth inhibition [4] 96%
inactive: inhibition [2] 18% | inhibition [3] 1% | outcome [5] | outcome [6] | outcome [7] | outcome [8]

O=C(Nc1ccc(OC2CCN(Cc3ccc(F)cc3)CC2)c(Cl)c1)c1ccsc1
inactive: inhibition [2] 5% | inhibition [3] 7% | outcome [5] | outcome [6] | outcome [7] | outcome [8]
active: growth inhibition [1] 90% | growth inhibition [4] 94%

CCN(CC)CCCNc1ncc2c(-c3ccc(NC(=O)Nc4cc(C(F)(F)F)ccc4F)cc3)nn(C)c2n1
active: growth inhibition [1] 74% | inhibition [2] 81% | growth inhibition [4] 99%
inactive: inhibition [3] -3% | outcome [5] | outcome [6] | outcome [7] | outcome [8]

CC1(C)N=C(N)N=C(N)N1OCCSc1ccccc1
active: growth inhibition [1] 95% | inhibition [2] 68% | growth inhibition [4] 95%
inactive: inhibition [3] 3% | outcome [5] | outcome [6] | outcome [7] | outcome [8]
